# Source: PubChem BioAssay (NCATS)
# Several values for one entry are separate records, joined by “and”; a condition that tells them apart may be missing. Equal entries are not always repeated. Inconclusive results are not listed. Activity calls are given as the source filed them. The call rests on the fitted dose curve; in most records, active means well fitted inhibition curve with a large enough effect; inconclusive means small, poorly fitted or top-dose-only effect; inactive means no such curve, though single readings can be large or run the other way.
# Test system: not listed separately
# Assay: Confirmatory screen NINDS Rhodamine qHTS for Zika virus inhibitors (AID 1347161); further: nearly all actives have a fitted effect of over 60% in size
# Details: purified enzyme assay, Rhodamine110 substrate fluorescence, 15 min; series mostly up to 114 µM
# Outline: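 Single-chain NS2B-NS3 protease, 25 nM, pH 8.0; compounds preincubated 15 min. Activity: Rhodamine110 release from 1.5 microM substrate over 15 min, room temperature, data fitted to 4-parameter Hill.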
# Potency means the concentration at half of the fitted maximal effect.
row,Structure (SMILES),Potency
1,O=c1oc2ccccc2c(O)c1C(CC(O)c1ccc(-c2ccc(Br)cc2)cc1)c1ccccc1 (centres undefined),3.16 µM (active)
2,N[C@@H](Cc1ccc(Oc2cc(I)c(O)c(I)c2)c(I)c1)C(=O)O,11.2 µM (active) and 4.94 µM (active)
3,CN(C)[C@@H]1C(=O)C(C(N)=O)=C(O)[C@@]2(O)C(=O)C3=C(O)c4c(O)cccc4[C@@](C)(O)[C@H]3C[C@@H]12,inactive

# Test system: Zika virus NS2B-NS3 protease (linked)
# Assay: 384 well plate NINDS AMC confirmatory qHTS for Zika virus inhibitors (AID 1347163); further: nearly all actives have a fitted effect of over 50% in size
# Details: Recombinant NS2B-NS3 protease, Ac-VKTGKR-AMC fluorescence
# Text: Description: Assay Submitters (PI): Avindra Nath, Ph.D., National Institute of Neurological Disorders and Stroke (NINDS), Bethesda, MD Radhakrishnan Padmanabhan, Ph.D., Georgetown University (GU), Washington D.C. Zika Virus causes congenital defects, including microcephaly and is associated with Guillain-Barre syndrome, eningoencephalitis and myelitis in infected adult. […] Using a target-based approach, we hope to establish a screening paradigm to uncover novel, cell-active NS2B-NS3 protease (Zika Virus) specific inhibitors from NCATS' collection of small molecules using qHTS. […] Four assay panel was created to identify potential Zika Virus inhibitors. Namely, (1) GU unlinked NS2B-NS3 AMC tagged protease qHTS, (2) GU unlinked NS2B-NS3 Rhodamine tagged protease qHTS, (3) NINDS linked NS2B-NS3 AMC tagged protease qHTS, (4) NINDS linked NS2B-NS3 Rhodamine tagged protease qHTS. Active compounds are validated using a secondary assay in 384 well plate format. Early Translation Branch (ETB) National Center for Advancing Translational Sciences (NCATS), Rockville, MD National Institute of Health (NIH), Bethesda, Maryland
# 384-well NINDS AMC Assay The protease was diluted to 7.5 nM, 40.9 nM, or 82 nM in assay buffer and dispensed into a 96-well PCR plate (Applied Biosystems); 20 or 22 microL was transferred to a black 384-well assay plate (final protease concentration of 5 nM, 30 nM, or 60 nM, respectively). Compounds (3 microL, 1 microM - 10 mM, DMSO) were diluted and transferred to the assay plate (final concentrations ranged from 100 nM to 1 mM). Compounds were incubated with protease for ~15 minutes. The substrate, Ac-VKTGKR-AMC (Genscript), was dissolved in DMSO to a concentration of 6 mM and further diluted into assay buffer to a working concentration of 180 microM, then dispensed into a 384-well preparation plate (Eppendorf). A multichannel repeat pipettor was used to add 3 or 5 microL of substrate to the assay plate to give a final concentration of 30 microM. The plate was incubated in the dark at room temperature. After 25 minutes, the fluorescence intensity (excitation: 355 nm, emission: 460 nm) was measured and normalized to no-enzyme and no-inhibitor controls. Aprotinin39 (VWR) was used as an intraplate control.
row,Structure (SMILES),Potency
1,O=c1oc2ccccc2c(O)c1C(CC(O)c1ccc(-c2ccc(Br)cc2)cc1)c1ccccc1 (centres undefined),31.6 µM (active)
2,N[C@@H](Cc1ccc(Oc2cc(I)c(O)c(I)c2)c(I)c1)C(=O)O,50.1 µM (active)
3,CN(C)[C@@H]1C(=O)C(C(N)=O)=C(O)[C@@]2(O)C(=O)C3=C(O)c4c(O)cccc4[C@@](C)(O)[C@H]3C[C@@H]12,224 µM (active)

# Test system: Zika virus NS2B-NS3 protease (linked construct)
# Assay: 384 well plate NINDS Rhodamine confirmatory qHTS for Zika virus inhibitors (AID 1347164);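 further: fluorescence from protease cleavage of Ac-LKRR-rhodamine 110 substrate; nearly all actives have a fitted effect of over 65% in size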
# Details: rhodamine-110 peptide substrate fluorescence; series mostly up to 100 µM
# Outline: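 Linked NS2B-NS3 protease (final 5, 30 or 60 nM) preincubated ~15 minutes with compounds, then 10 microM Ac-LKRR-Rhodamine 110 added. Fluorescence (485/538 nm) read after 25 minutes at room temperature, normalized to no-enzyme and no-inhibitor controls.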
row,Structure (SMILES),Potency
1,O=c1oc2ccccc2c(O)c1C(CC(O)c1ccc(-c2ccc(Br)cc2)cc1)c1ccccc1 (centres undefined),6.31 µM (active)
2,N[C@@H](Cc1ccc(Oc2cc(I)c(O)c(I)c2)c(I)c1)C(=O)O,inactive
3,CN(C)[C@@H]1C(=O)C(C(N)=O)=C(O)[C@@]2(O)C(=O)C3=C(O)c4c(O)cccc4[C@@](C)(O)[C@H]3C[C@@H]12,inactive
